# Screens (PubChem BioAssay)
# Rows were chosen to be rich in hits. Some 2.2% of all compounds tested hit in one or more screens of this group.
# TGFb inhibitor – TGF-b pathway inhibition; HepG2 CAGA-GFP TGF-b/SMAD3 reporter, GFP fluorescence, 18 h; TGF-beta stimulated, 500 pg/mL final; Potency, µM (top dose mostly 46.1 µM), inactives show at the highest dose activity, negative = inhibition, usual class: inhibitors; hit rate 1.2% among 410,000; note: potency is the fitted concentration of half-maximal effect; % is set by controls: 0 for no effect and ±100 for the full control effect; nearly all actives have a fitted effect of over 65% in size
#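 HEPG2 CAGA-GFP reporter cells (1000/well, DMEM with 1% FBS) received compounds, then recombinant TGF-beta at 500 pg/mL final for 18 hours at 37 degrees C. Per-cell GFP summed per well was normalised to unstimulated and stimulated DMSO controls before curve fitting.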
# ATXN2 expr inh – inhibitors of ATXN2 expression; hit rate 0.72% among 360,000; HEK-293 ATXN2-luciferase reporter, luminescence, 24 h; AID 1745845; Potency, µM (top dose mostly 57 µM), for inactives: top-dose activity change, negative = inhibition, most hits filed as inhibitors; note: potency is the fitted concentration of half-maximal effect; % is set by controls: 0 for no effect and ±100 for the full control effect; nearly all actives have a fitted effect of over 55% in size
#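 ATXN2-luciferase reporter cells (luciferase flanked by upstream and downstream ATXN2 gene portions) were treated 24 h at 37 °C with compounds at up to 57 uM. SteadyGlo luminescence gave expression; GF-AFC fluorescence gave viability.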
# ATXN viability – reduces viability in counter-screen for ATXN expression inhibitors. S2 cells (HEK-293 line with an ATXN2-luciferase reporter) viability, CellTiter-Fluor protease fluorescence, 24 h. Potency, µM (series often up to 56.7 µM), usual class: cytotoxic. hit rate 0.49% among 400,000; note: potency is the fitted concentration of half-maximal effect; nearly all actives have a fitted effect of over 40% in size
# LDHA block – blocks human lactate dehydrogenase A | P00338 | purified LDHA, NADH/diaphorase-resazurin fluorescence; active compounds read low | activity change, % (values are at about 110 or 230 µM) | hit rate 0.15% among 480,000 | AID 1347041; in the data active = activity change below about -30%; inconclusive = mostly about -25% to -30%;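 note: plate controls were DMSO wells for no effect and wells without enzyme for full effect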
#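 Enzyme activity of human lactate dehydrogenase 5 (2 nM; 0.06 mM NADH, 0.2 mM pyruvate, 5 min, RT) is measured via a resazurin/diaphorase fluorescence readout of residual NADH.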
# IDH1 R132H inh – human IDH1 R132H inhibition; AID 602179; Potency, µM (series often up to 76.6 µM), inactives show at the highest dose activity change, negative = inhibition, usual class: inhibitors; hit rate 0.093% among 390,000; O75874; IDH1-R132H enzyme, NADPH consumption, diaphorase/resazurin fluorescence; note: potency is the fitted concentration of half-maximal effect; % is set by controls: 0 for no effect and ±100 for the full control effect; nearly all actives have a fitted effect of over 65% in size
# Target sequence (O75874 whole entry R132H, stated change not applied): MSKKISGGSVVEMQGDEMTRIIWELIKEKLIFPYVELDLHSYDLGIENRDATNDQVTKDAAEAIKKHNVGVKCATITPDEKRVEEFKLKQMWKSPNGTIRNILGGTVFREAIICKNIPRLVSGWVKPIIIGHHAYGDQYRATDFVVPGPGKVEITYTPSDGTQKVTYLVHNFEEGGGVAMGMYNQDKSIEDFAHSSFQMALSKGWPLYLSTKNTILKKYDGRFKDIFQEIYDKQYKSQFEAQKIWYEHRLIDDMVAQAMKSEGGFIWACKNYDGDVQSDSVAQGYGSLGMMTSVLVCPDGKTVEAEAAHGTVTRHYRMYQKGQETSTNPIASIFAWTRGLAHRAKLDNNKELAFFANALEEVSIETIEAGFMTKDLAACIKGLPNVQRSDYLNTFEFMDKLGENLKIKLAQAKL
#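 IDH1-R132H (0.5 ug/mL) preincubated 30 min with compound, then NADPH (0.016 mM) and alpha-KG (2 mM) added; 80 min at RT, pH 7.5. Remaining NADPH coupled via diaphorase/resazurin to fluorescence (540/590 nm); concentration-response curves normalized to no-enzyme control.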
# HepG2 tox – kills HepG2 cells in TGF-b inhibitor counter-screen | HepG2 CAGA-GFP viability, ATP luminescence, 18 h | hit rate 0.76% among 410,000 | Potency, µM (doses to about 46.1 µM), without a hit: at the highest dose activity change, negative = cytotoxicity, hits mostly cytotoxic; note: potency is the fitted concentration of half-maximal effect
#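 HepG2 CAGA-GFP cells (1000/well, DMEM with 1% FBS) received compound, then TGF-beta at 500 pg/mL final, and were incubated 18 hours at 37 degrees C. Viability was read by CellTiter-Glo luminescence. Media-only wells were set as complete cell-killing and DMSO as no toxicity.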
# An asterisk follows results filed as active; i = inactive; ? = inconclusive; · = no result shown; ! = not active in a repeat. Unless noted, calls come from the whole dose curve; as a rule, active = well fitted curve in the direction sought with a large enough effect; inconclusive = small, poorly fitted or top-dose-only effect, or another doubt; inactive = no such curve, though single readings can be large; an effect the other way counts as inactive or inconclusive.
SMILES,TGFb inhibitor,ATXN2 expr inh,ATXN viability,LDHA block,IDH1 R132H inh,HepG2 tox
COC(=O)C1=C(c2ccc(OCc3ccccc3)cc2)C[C@@H]2CC[C@H]1N2C(=O)NC1CCN(Cc2ccccc2)CC1,?,13µM*,11µM*,4,8%,-76%
O=C1NC(=S)NC(=O)C1Cc1ccccc1,-10%,8%,i,-7,-1%,-20%
CCCCN1C(=N)C(CC)(CC)C(=O)NC1=O,61%,-16%,i,-10,2%,3%
c1ccc(-c2ccc(-c3n(-c4ccccn4)c4ccccc4[n+]3-c3ccccn3)cc2)cc1,18µM*,·,?,3,-13%,-7%
COc1cc(C=O)cc2c1OCO2,·,·,·,13,·,·
CCC1(O)C(=O)OCc2c1cc1n(c2=O)Cc2cc3cc(O)ccc3nc2-1 (stereo not drawn),?,-74%,·,-14,-11%,1%
CC[C@@]1(O)C(=O)OCc2c1cc1n(c2=O)Cc2cc3c(NC(=O)CN)cccc3nc2-1,?,0.34µM*,·,10,4%,-55%
CCOC(=O)c1c(C)n(Cc2ccccc2)c2ccc(OCC(O)CNC(C)(C)C)cc12 (stereo not drawn),?,14µM*,·,5,0%,18µM*
C=CCc1ccccc1OCCn1c(C2CC(=O)N(Cc3ccc(F)cc3)C2)nc2ccccc21 (stereo not drawn),16µM*,?,·,2,1%,-108%
O=c1[nH]c(=S)[nH]c(O)c1/C=C1/C=c2ccccc2=N1,13µM*,-14%,i,0,-6%,-42%
COc1ccc2c3c1OC1C(O)C=CC4C(C2)[N+](C)(C)CCC341 (stereo not drawn),-8%,·,i,-72*,-4%,-1%
Clc1ccccc1C1=NCc2nncn2-c2sc(Br)cc21,3%,7%,i,-11,-12%,18%
C=C1C(=O)O[C@@H]2C[C@@H](C)[C@@H]3C=CC(=O)[C@@]3(C)[C@@H](O)[C@H]12,4µM*,1.8µM*,·,-9,17%,11µM*
Cc1c(N)nc([C@H](CC(N)=O)NC[C@@H](N)C(N)=O)nc1C(=O)N[C@H](C(=O)N[C@@H](C)[C@H](O)[C@@H](C)C(=O)N[C@@H](C(=O)NCCc1nc(-c2nc(C(=O)NCCC[S+](C)C)cs2)cs1)[C@@H](C)O)C(O[C@H]1O[C@H](CO)[C@H](O)[C@@H](O)[C@@H]1O[C@H]1O[C@H](CO)[C@@H](O)[C@H](OC(N)=O)[C@H]1O)c1cnc[nH]1 (stereo partly drawn),·,14µM*,·,·,·,·
CC(=NCCN1CCOCC1)c1c(O)n(Cc2ccccc2)c(=O)[nH]c1=O,23%,-4%,i,2,-1%,-12%
C=CC[C@@H](CC(=O)N(CCO)Cc1ccccc1)C(=O)NC[C@@H](OC(=O)[C@@H](CC=C)CC(=O)OC(C)(C)C)c1ccccc1,-24%,?,20µM*,9,-1%,-14%
Cc1cccc(CN2CCCC(C(=O)c3cccc(OC(C)C)c3)C2)n1 (stereo not drawn),?,·,32µM*,-2,8%,-52%
CN1CCN(c2nc(Cl)ncc2F)CC1,12%,4%,i,-5,-2%,2%
Clc1ccc(CO[C@@H](Cn2ccnc2)c2ccc(Cl)cc2Cl)cc1,·,·,i,·,·,·
C/C1=C\[C@@H](C)C/C=C/[C@H]2[C@@H]3O[C@]3(C)[C@@H](C)[C@H]3[C@H](Cc4c[nH]c5ccccc45)NC(=O)[C@]32C(=O)/C=C/C(=O)[C@@H]1O,2.8µM*,?,32µM*,4,-4%,-98%
CC(=O)[C@@]1(O)CC[C@H]2[C@@H]3CCC4=CC(=O)CC[C@]4(C)C3(F)[C@@H](O)C[C@@]21C (stereo partly drawn),·,·,i,·,·,·
Cc1cc[n+](Cc2ccccc2)cc1,0%,-10%,i,-12,-5%,-13%
CC(=O)OC1C(=O)OCC23CCC4(C)OC4C2OC2CC(OC(=O)C=CC=CC(=O)OCCC1C)C3(C)C21CO1 (stereo not drawn),-63%,?,0.03µM*,-6,7%,-26%
COc1cccc(C(=O)C2CCCN(Cc3ccon3)C2)c1 (stereo not drawn),9%,-5%,i,-4,-7%,1%
COc1c(C)cc(C(=O)C2CCCN(Cc3cccc(O)c3)C2)cc1C (stereo not drawn),-2%,-11%,i,-5,-11%,-34%
CCCCCCCSc1cc(OC)c(CCNC)cc1OC,?,?,?,-1,2%,-95%
